Results taken from PubChem BioAssay (Tox21).
“And” between values parts separate entries of the source, which are not always exact repeats. Equal values may be shown once. Records with an inconclusive call do not appear. Where a call stands in place of a potency, no number is given. The source holds several records for some structures; these can differ, active in one and inactive in another. The source made the active and inactive calls. Unless noted, calls come from the whole dose curve.

What was measured:
[1] = Nuclear factor erythroid 2-related factor 2/antioxidant responsive element (Nrf2/ARE) small molecule agonists: qHTS cell viability counter screen in human keratinocytes (AID 1919968; active = well fitted curve in the direction sought with a large enough effect in the repeat runs; an effect the other way counts as inactive or inconclusive; note: nearly all actives have a fitted effect of over 55% in size); conditions: KeratinoSens HaCaT ARE cells viability, CellTiter-Fluor, 24 h; series mostly up to 92.4 µM
Summary of the method: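 Cytotoxicity was multiplexed with the Nrf2/ARE luciferase assay in the same wells. Stably transfected HaCaT keratinocytes were treated with test compounds for 23 h at 37 C. Cell viability was then measured by CellTiter-Fluor fluorescence.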

[2] = Nuclear factor erythroid 2-related factor 2/antioxidant responsive element (Nrf2/ARE) small molecule agonists: luciferase reporter gene qHTS assay in human keratinocytes (AID 1919969); conditions: KeratinoSens HaCaT ARE-luciferase, luminescence, 24 h; series mostly up to 92.4 µM; note: nearly all actives have a fitted effect of over 35% in size; note: potency is the fitted concentration of half-maximal effect
[3] = target: Gonadotropin-releasing hormone receptor (Homo sapiens) (UniProt P30968); assay: Human gonadotropin-releasing hormone receptor (GnRHR) small molecule agonists, calcium flux assay in GnRHR-HEK293 cells (AID 1920063); conditions: calcium flux fluorescence, agonist mode; series mostly up to 57.6 µM; note: nearly all actives have a fitted effect of over 35% in size
Summary of the method: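 Agonist activity was measured as intracellular calcium flux in HEK293 cells engineered to stably express human GnRHR. After dye loading for 1 hour at 37 C, compounds in DMSO were added and fluorescence was followed for 3 minutes.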

[4] = target: KiSS-1 receptor (Homo sapiens) (UniProt Q969F8); assay: Human kisspeptin (KISS1R) small molecule agonists, calcium flux assay in KISS1R-HEK293 cells (AID 1920064; active = well fitted curve in the direction sought with a large enough effect in the repeat runs; an effect the other way counts as inactive or inconclusive); conditions: KISS1R-HEK293, calcium flux fluorescence, agonist; series mostly up to 76.8 µM
Summary of the method: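 Agonist activity is monitored as intracellular calcium rise in engineered HEK293 cells carrying human KISS1R. Cells are dye-loaded for 1 h at 37 C before compound addition, and fluorescence is recorded for 3 min.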

[5] = G protein-coupled receptor (GPCR) small molecule agonists, calcium flux assay: HEK293 wild type cell line counter screen (AID 1920065); conditions: HEK293 WT calcium flux, fluorescence, agonist mode; series mostly up to 57.6 µM
Summary of the method: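 Seed cells, incubate 18 h (37 C, 5% CO2); add calcium dye, 1 h at 37 C; pin-transfer compounds, ATP control or DMSO; read fluorescence 480/540 nm each second for 3 min.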

[6] = p53 small molecule agonists, cell-based qHTS assay with human liver microsomes (AID 1963577); conditions: HCT-116 p53RE-bla with human liver microsomes, ratio, 16 h; series mostly up to 66 µM; note: potency is the fitted concentration of half-maximal effect
Summary of the method: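 p53RE-bla reporter cells were pre-incubated 5 h at 37 C, then treated with compounds plus human liver microsomes (0.5 mg/mL final) and NADPH (0.5 mg/mL final) for 16 h at 37 C. Beta-lactamase activity was read by LiveBLAzer fluorescence after 2 h at room temperature.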

[7] = p53 small molecule agonists, cell-based qHTS assay with rat liver microsomes (AID 1963578); conditions: HCT-116 p53RE-bla, beta-lactamase ratio, 16 h; series mostly up to 66 µM; note: potency is the fitted concentration of half-maximal effect
Summary of the method: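 p53RE-bla cells were exposed to compounds together with rat liver microsomes (0.5 mg/mL final) and NADPH (0.5 mg/mL final) for 16 h at 37 C, then read by LiveBLAzer beta-lactamase fluorescence after 2 h at room temperature.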

[8] = p53 small molecule agonists, cell-based qHTS assay with human liver microsomes: qHTS cell viability counter screen (AID 1963579); conditions: p53RE-bla HCT-116 viability, ATP luminescence, 16 h, HLM; series mostly up to 66 µM; note: nearly all actives have a fitted effect of over 45% in size
Summary of the method: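 p53RE-bla cells (4,000/well) were pre-incubated 5 h at 37 C, then given compounds in DMSO plus human liver microsomes (0.5 mg/mL final) and NADPH (0.5 mg/mL final) for 16 h at 37 C. Viability was read by CellTiter-Glo luminescence.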

[9] = p53 small molecule agonists, cell-based qHTS assay: qHTS cell viability counter screen (AID 1963581); conditions: p53RE-bla HCT-116 viability, ATP luminescence, 16 h; series mostly up to 66 µM; note: nearly all actives have a fitted effect of over 45% in size
Summary of the method: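 Viability was counter-screened in parallel with the p53 agonist reporter by measuring intracellular ATP luminescence in the same HCT-116 p53RE-bla wells after 16 h compound treatment at 37 C.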

[10] = p53 small molecule agonists, cell-based qHTS assay (AID 1963582; active = well fitted activation curve with a large enough effect in the signal ratio in the repeat runs, not every such curve was filed as active; the % refers to the signal ratio); conditions: HCT-116 p53RE-bla reporter, beta-lactamase FRET ratio, 16 h; series mostly up to 66 µM
Summary of the method: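 Cells carrying a p53-responsive bla reporter are treated with test compounds for 16 h at 37 C; beta-lactamase activity is then detected with LiveBLAzer B/G FRET substrate after 2 h at room temperature.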

[11] = target: 5-hydroxytryptamine receptor 2A (Homo sapiens) (UniProt P28223); assay: 5-hydroxytryptamine receptor 2A (HTR2A) small molecule agonists, cell-based qHTS assay (AID 1963587); conditions: HTR2A-CHO cells, calcium flux fluorescence, agonist mode; series mostly up to 76.8 µM; note: nearly all actives have a fitted effect of over 30% in size
Summary of the method: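 HTR2A-CHO cells, plated 18 h at 37 C/5% CO2, dye-loaded 1 h at 37 C; compounds in DMSO added by pin tool (agonist mode). Intracellular calcium flux read as kinetic fluorescence on FDSS over 2 min at 1 s intervals.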

[12] = target: Muscarinic acetylcholine receptor M1 (Homo sapiens) (UniProt P11229); assay: Cholinergic receptor muscarinic 1 (CHRM1) small molecule antagonists, cell-based qHTS assay (AID 1963588); conditions: CHRM1-CHO antagonist mode, calcium flux fluorescence; series mostly up to 61.5 µM; note: nearly all actives have a fitted effect of over 40% in size; note: potency is the fitted concentration of half-maximal effect
Summary of the method: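 Compounds were tested at 15 concentrations in three independent runs. Dye-loaded CHRM1-CHO cells were exposed 5 min at room temperature before stimulation by acetylcholine added at 50nM. Intracellular calcium was read kinetically on FDSS for 3 min.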

[13] = target: Muscarinic acetylcholine receptor M1 (Homo sapiens) (UniProt P11229); assay: Cholinergic receptor muscarinic 1 (CHRM1) small molecule agonists, cell-based qHTS assay (AID 1963589); conditions: CHRM1-CHO cells, agonist mode, calcium flux fluorescence; series mostly up to 76.8 µM; note: nearly all actives have a fitted effect of over 35% in size
Summary of the method: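 Cells were plated and incubated 18 h at 37 C/5% CO2, loaded with calcium dye for 1 h at 37 C, then treated with compounds in DMSO. Fluorescence was recorded kinetically at 1 sec intervals.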

[14] = cAMP Responsive Elements (CRE) small molecule agonists, cell-based qHTS assay (AID 1963590); conditions: CRE-bla HEK293T, beta-lactamase FRET ratio, 3 h; series mostly up to 92.4 µM
Summary of the method: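 Cells carrying a CRE-driven beta-lactamase reporter (HEK 293T) are seeded, incubated overnight (18 h), and treated with test compounds for 3 h at 37 C; reporter activity is then detected with a FRET substrate after 2 h at room temperature.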

[15] = target: Beta-2 adrenergic receptor (Homo sapiens) (UniProt P07550); assay: Adrenergic beta2 receptor (ADRB2) small molecule antagonists, cell-based qHTS assay (AID 1963592); conditions: CHO-ADRB2 cells, isoproterenol-stimulated cAMP HTRF ratio, 0.5 h; series mostly up to 92.4 µM; note: nearly all actives have a fitted effect of over 50% in size
Summary of the method: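 Assay format: CHO-ADRB2 cells, 18-20hr seeding at 37C/5% CO2, then compound plus 1nM isoproterenol agonist mix for 0.5hr RT. Homogeneous time-resolved fluorescence cAMP detection after 1hr, expressed as 665/615 nm ratio.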

[16] = target: Beta-2 adrenergic receptor (Homo sapiens) (UniProt P07550); assay: Adrenergic beta2 receptor (ADRB2) small molecule agonists, cell-based qHTS assay (AID 1963593); conditions: CHO-ADRB2 cells, cAMP HTRF, 30 min; series mostly up to 92.4 µM;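 note: CHO cells stably overexpressing human ADRB2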
Summary of the method: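 CHO cells stably over-expressing ADRB2 were plated overnight at 37C, then dosed with compounds plus a stimulation mix containing 100uM IBMX and 25uM Ro-20-1724 for 0.5hr at room temperature. cAMP was measured by HTRF competition, 1hr.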

[17] = target: D(2) dopamine receptor (Homo sapiens) (UniProt P14416); assay: Dopamine D2 receptor (DRD2) small molecule agonists, cell-based qHTS assay (AID 1963594); conditions: HEK293-DRD2 cAMP HTRF, agonist mode, 30 min; series mostly up to 92.4 µM; note: nearly all actives have a fitted effect of over 35% in size
Summary of the method: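 HEK293 cells stably expressing DRD2 were cultured 24 h at 37 C, then given Ro20-1724 (0.1 mM final) and compounds for 10 min at room temperature. NKH477 (200nM) was then added for 30 min. cAMP was read by HTRF.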

[18] = target: 5-hydroxytryptamine receptor 2A (Homo sapiens) (UniProt P28223); assay: 5-hydroxytryptamine receptor 2A (HTR2A) small molecule antagonists, cell-based qHTS assay (AID 1963586); conditions: HTR2A-CHO cells, DOI-induced calcium flux, fluorescence; series mostly up to 61.5 µM; note: nearly all actives have a fitted effect of over 45% in size
Summary of the method: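 CHO cells stably expressing human HTR2A were plated for 18 h at 37 C, then loaded with calcium dye for 1 h. Compounds were preincubated 5 min at room temperature before DOI (4 nM solution) was added. Kinetic fluorescence was read for 3 min.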

[19] = cAMP Responsive Elements (CRE) small molecule antagonists, cell-based qHTS assay (AID 1963591; active = well fitted inhibition curve with a large enough effect in the signal ratio in the repeat runs, not every such curve was filed as active; the % refers to the signal ratio); conditions: CRE-bla HEK293T, beta-lactamase FRET ratio; series mostly up to 92.4 µM
Summary of the method: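 Cells (CRE-bla HEK 293T, DMEM with 10% dialyzed FBS and 25 mM HEPES) are seeded and incubated 18 h. Compounds are added with NKH477 agonist at 0.25 uM final for 3 h, then FRET substrate for 2 h.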

[20] = target: D(2) dopamine receptor (Homo sapiens) (UniProt P14416); assay: Dopamine D2 receptor (DRD2) small molecule antagonists, cell-based qHTS assay (AID 1963595; active = well fitted inhibition curve with a large enough effect in the signal ratio in the repeat runs, with a control signal flat; the % refers to the signal ratio); conditions: HEK293-DRD2 cAMP HTRF antagonist mode; series mostly up to 92.4 µM
Summary of the method: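 DRD2-HEK293; 0.1 mM Ro20-1724; cpd 10 min RT; NKH477 200 nM + quinpirole 12 nM, 30 min RT; HTRF cAMP (cAMP-d2/anti-cAMP cryptate), 665/620 nm ratio after 1 h.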

Chain of 5-hydroxytryptamine receptor 2A (Homo sapiens) (P28223 whole entry, looked up): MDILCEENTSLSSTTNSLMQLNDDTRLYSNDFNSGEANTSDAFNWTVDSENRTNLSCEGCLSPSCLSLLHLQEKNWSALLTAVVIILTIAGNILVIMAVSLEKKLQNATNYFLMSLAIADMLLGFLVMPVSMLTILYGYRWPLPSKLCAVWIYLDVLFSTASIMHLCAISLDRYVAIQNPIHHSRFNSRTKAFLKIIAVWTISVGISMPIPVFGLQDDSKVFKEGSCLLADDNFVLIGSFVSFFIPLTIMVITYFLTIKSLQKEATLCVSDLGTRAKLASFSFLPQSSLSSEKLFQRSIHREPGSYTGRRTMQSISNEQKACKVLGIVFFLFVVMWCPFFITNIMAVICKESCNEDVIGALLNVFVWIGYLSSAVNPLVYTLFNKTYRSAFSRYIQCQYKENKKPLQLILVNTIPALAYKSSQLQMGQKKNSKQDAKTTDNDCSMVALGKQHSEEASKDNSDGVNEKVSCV
Chain of Muscarinic acetylcholine receptor M1 (Homo sapiens) (P11229 whole entry, looked up): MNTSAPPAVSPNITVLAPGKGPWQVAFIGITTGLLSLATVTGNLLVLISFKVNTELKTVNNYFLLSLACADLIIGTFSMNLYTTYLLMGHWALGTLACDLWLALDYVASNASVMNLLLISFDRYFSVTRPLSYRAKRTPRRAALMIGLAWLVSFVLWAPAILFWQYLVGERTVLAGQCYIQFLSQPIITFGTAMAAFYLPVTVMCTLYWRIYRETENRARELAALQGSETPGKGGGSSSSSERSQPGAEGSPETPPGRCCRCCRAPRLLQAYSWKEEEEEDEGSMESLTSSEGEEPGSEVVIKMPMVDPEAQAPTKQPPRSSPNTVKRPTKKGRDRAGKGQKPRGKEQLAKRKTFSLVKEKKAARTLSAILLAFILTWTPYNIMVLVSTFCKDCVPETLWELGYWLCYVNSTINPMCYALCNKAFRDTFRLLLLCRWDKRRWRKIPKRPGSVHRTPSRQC
Chain of KiSS-1 receptor (Homo sapiens) (Q969F8 whole entry, looked up): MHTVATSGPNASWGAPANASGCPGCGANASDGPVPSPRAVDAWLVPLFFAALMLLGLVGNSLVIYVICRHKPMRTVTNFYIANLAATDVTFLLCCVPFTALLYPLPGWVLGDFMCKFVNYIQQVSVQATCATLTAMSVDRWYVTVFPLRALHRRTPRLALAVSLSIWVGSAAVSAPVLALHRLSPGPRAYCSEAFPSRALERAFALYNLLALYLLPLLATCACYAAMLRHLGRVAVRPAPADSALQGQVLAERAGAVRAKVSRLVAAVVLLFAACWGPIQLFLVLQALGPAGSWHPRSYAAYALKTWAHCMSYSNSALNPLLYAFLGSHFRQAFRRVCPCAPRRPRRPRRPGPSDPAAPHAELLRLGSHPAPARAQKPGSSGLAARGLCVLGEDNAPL
Chain of D(2) dopamine receptor (Homo sapiens) (P14416 whole entry, looked up): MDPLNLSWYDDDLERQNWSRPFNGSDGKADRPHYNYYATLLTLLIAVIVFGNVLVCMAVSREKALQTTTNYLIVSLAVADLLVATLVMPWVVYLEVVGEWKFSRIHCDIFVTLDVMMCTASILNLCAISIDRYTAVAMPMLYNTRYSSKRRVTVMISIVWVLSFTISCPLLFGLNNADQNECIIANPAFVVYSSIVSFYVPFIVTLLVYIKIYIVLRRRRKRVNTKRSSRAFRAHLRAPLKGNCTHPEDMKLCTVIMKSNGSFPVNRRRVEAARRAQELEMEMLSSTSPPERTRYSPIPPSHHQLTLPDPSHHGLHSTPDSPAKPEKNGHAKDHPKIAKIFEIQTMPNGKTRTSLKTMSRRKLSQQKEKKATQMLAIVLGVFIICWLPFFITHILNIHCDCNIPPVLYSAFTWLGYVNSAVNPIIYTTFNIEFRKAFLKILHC
Chain of Gonadotropin-releasing hormone receptor (Homo sapiens) (P30968 whole entry, looked up): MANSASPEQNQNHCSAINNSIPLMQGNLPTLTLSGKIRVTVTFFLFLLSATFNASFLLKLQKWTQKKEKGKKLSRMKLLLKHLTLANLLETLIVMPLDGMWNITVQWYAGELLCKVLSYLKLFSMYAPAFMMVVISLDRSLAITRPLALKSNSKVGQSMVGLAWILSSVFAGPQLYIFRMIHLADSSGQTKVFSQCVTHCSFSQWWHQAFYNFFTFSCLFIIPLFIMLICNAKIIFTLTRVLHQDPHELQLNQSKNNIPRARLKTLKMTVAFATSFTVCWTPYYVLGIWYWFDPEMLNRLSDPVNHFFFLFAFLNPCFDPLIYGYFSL
Chain of Beta-2 adrenergic receptor (Homo sapiens) (P07550 whole entry, looked up): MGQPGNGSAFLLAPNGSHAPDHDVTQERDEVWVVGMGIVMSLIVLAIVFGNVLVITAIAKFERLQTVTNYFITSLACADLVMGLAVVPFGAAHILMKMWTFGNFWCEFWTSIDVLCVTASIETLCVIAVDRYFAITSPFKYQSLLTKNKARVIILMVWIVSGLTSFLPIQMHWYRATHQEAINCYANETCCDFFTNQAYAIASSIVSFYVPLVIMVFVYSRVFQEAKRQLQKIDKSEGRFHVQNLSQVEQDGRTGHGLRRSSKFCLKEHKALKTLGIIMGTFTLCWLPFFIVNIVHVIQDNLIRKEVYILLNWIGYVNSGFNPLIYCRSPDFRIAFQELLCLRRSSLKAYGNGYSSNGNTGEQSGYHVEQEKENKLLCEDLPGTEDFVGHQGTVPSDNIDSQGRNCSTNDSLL

Row | Compound | Potency [1] | Potency [2] | Potency [3] | Potency [4] | Potency [5] | Potency [6] | Potency [7] | Potency [8] | Potency [9] | Potency [10] | Potency [11] | Potency [12] | Potency [13] | Potency [14] | Potency [15] | Potency [16] | Potency [17] | Potency [18] | Potency [19] | Potency [20]
1 | CNC(=O)c1c(I)c(NC(C)=O)c(I)c(C(=O)O)c1I | inactive | inactive | inactive | inactive | inactive | inactive | inactive | inactive | inactive | inactive | inactive | inactive | inactive | inactive | inactive | inactive | inactive | – | – | –
2 | Cn1cnc2c(F)c(Nc3ccc(Br)cc3Cl)c(C(=O)NOCCO)cc21 | inactive | inactive | inactive | inactive | inactive | inactive | inactive | inactive | inactive | inactive | inactive | inactive | inactive | inactive | inactive | inactive | inactive | inactive | inactive | inactive
3 | CCCCC1CCC(O)CC1 (stereo not drawn) | inactive | inactive | inactive | inactive | inactive | inactive | inactive | inactive | inactive | inactive | inactive | inactive | – | inactive | inactive | inactive | inactive | inactive | inactive | –
4 | CC(CCC(=O)O)C(=O)O (stereo not drawn) | inactive | inactive | inactive | inactive | inactive | inactive | inactive | inactive | inactive | inactive | inactive | inactive | inactive | – | inactive | inactive | inactive | inactive | inactive | inactive
5 | O=C(O)c1cccc(C(F)(F)F)c1 | inactive | inactive | inactive | inactive | inactive | inactive | inactive | inactive | inactive | inactive | inactive | inactive | inactive | inactive | inactive | – | inactive | inactive | inactive | inactive
6 | NC(=O)c1ccccc1Cl | inactive | inactive | inactive | inactive | inactive | inactive | inactive | inactive | inactive | inactive | inactive | inactive | inactive | inactive | inactive | inactive | inactive | inactive | inactive | inactive
7 | CC1COc2ccccc2N1 (stereo not drawn) | inactive | 54.5 µM (active) | inactive | inactive | inactive | inactive | inactive | – | inactive | inactive | inactive | inactive | inactive | inactive | inactive | inactive | inactive | inactive | inactive | inactive
8 | CC(=O)CC(C)=O | inactive | inactive | inactive | inactive | inactive | inactive | inactive | – | inactive | inactive | inactive | inactive | inactive | inactive | inactive | inactive | inactive | inactive | inactive | inactive
9 | CC(C)(O)C(=O)c1ccc(OCCO)cc1 | inactive | inactive | inactive | inactive | inactive | inactive | inactive | – | inactive | inactive | inactive | inactive | inactive | inactive | inactive | – | inactive | inactive | inactive | inactive
10 | CC/C=C\CCO | inactive | inactive | inactive | inactive | inactive | inactive | inactive | – | inactive | inactive | inactive | inactive | inactive | inactive | inactive | inactive | inactive | inactive | inactive | –
11 | COC(=O)/C=C(/C)N | inactive | inactive | inactive | inactive | inactive | inactive | inactive | – | inactive | inactive | inactive | inactive | inactive | – | inactive | inactive | inactive | inactive | inactive | inactive
12 | CC(C)C(=O)Nc1cccc(C2CN3CCSC3=N2)c1 (stereo not drawn) | inactive | inactive | inactive | inactive | inactive | inactive | inactive | – | inactive | inactive | inactive | inactive | inactive | inactive | inactive | inactive | inactive | inactive | inactive | inactive
13 | Nc1c2ccccc2nc2ccccc12 | inactive | 6.03 µM (active) and 6.68 µM (active) | inactive | inactive | inactive | 11.3 µM (active) and 19.9 µM (active) | 40.3 µM (active) | inactive | inactive | – | inactive | 14.7 µM (active) and inactive | – | – | inactive | – | inactive | inactive | – | inactive
14 | CC(=O)c1ccc2c(c1)CCCC2 | inactive | inactive | inactive | inactive | inactive | inactive | inactive | – | inactive | inactive | inactive | inactive | inactive | inactive | inactive | inactive | inactive | inactive | inactive | inactive
